The sample as a whole holds a higher share of hits than the screen did.
ST2 IL33 inh: inhibitors of human ST2 (IL1RL1) binding to IL-33. inhibition, % for hits at 17 µM. AlphaLISA ST2-Fc/biotin-IL-33 interaction, 1 h. Q01638. actives 2.3% (n = 78,000); in the data active = inhibition above about 30%
Target sequence (Q01638 whole entry, looked up): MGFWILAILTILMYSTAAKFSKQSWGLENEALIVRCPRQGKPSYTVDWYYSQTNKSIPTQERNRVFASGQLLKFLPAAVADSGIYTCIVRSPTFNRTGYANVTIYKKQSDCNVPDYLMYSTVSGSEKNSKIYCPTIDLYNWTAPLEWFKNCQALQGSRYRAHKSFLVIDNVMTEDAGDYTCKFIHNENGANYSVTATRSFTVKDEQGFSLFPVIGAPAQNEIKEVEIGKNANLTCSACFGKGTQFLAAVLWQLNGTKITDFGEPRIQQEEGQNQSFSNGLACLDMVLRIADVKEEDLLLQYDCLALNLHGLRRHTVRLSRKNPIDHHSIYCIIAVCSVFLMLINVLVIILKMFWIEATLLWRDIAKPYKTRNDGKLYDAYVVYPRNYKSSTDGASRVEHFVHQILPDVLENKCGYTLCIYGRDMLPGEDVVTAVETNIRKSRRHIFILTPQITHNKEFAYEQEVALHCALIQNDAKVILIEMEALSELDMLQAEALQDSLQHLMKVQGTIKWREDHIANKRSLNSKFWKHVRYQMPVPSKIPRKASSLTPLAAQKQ
* marks the source's active call; other numbers are inactive results; i = inactive.

SMILES	ST2 IL33 inh
CC1CC(=O)N(CC(=O)NCc2ccco2)c2ccccc2S1 (configuration not stated)	i
CN1C(=O)C(O)(CC(=O)c2cccc([N+](=O)[O-])c2)c2ccccc21 (configuration not stated)	i
CCOC(=O)C1(CCOc2ccccc2)CCN(Cc2cccc(C)n2)CC1	83.0%*
COc1ccc2cc3cc(C(=O)Nc4ccc(OC)c(Cl)c4)oc3nc2c1	31.0%*
CC1=C(n2nnc3ccccc32)C(c2ccccc2)C(C#N)=C(N)O1 (configuration not stated)	i
O[C@@H]1C[C@@H](c2nc(-c3cccnc3)no2)N(Cc2ccccc2)C1	i
CCn1cc(C(=O)N2CCCCCC2)c2cc(OC)c(OC)cc2c1=O	i
COc1cc(C(=O)Nc2ccc(Nc3nc(C)cc(Nc4ccccc4)n3)cc2)cc(OC)c1OC	i
CCC(Sc1nc(C)cc(C)n1)C(=O)Nc1cc(C)on1 (configuration not stated)	i
Cc1cc(C)c2c(CC(=O)N3CCn4c(C(N)=O)cnc4C3)coc2c1C	i
CN(CCC1CCCCO1)C(=O)CC1(c2cccc(C(F)(F)F)c2)CC(=O)N(C2CC2)C1=O (configuration not stated)	i
Cc1ccc(NC(=O)c2ccc([N+](=O)[O-])cc2)cc1F	i
CCOCCOC(=O)C1=C(C)NC2=C(C(=O)C(C(=O)OC)C(C)C2)C1c1ccc(Cl)cc1 (configuration not stated)	i
CC(C)C(C)n1nccc1NC(=O)c1ccc(-n2cnnc2)nc1 (configuration not stated)	i
CC(=O)OC/C=C(/CC/C=C(\C)CC/C=C(/CCC=C(C)C)C(=O)O)COC(C)=O	i
Cc1nc2ccc3nc(NC(=O)c4ccccc4Cl)sc3c2s1	i
CC1CCCC(NC(=O)c2cc3cc4ccc(Cl)cc4nc3o2)C1C (configuration not stated)	30.0%*
COc1ccc(-c2oc3ncn(Cc4ccccc4)c(=N)c3c2-c2ccc(OC)cc2)cc1	39.0%*
O=C(c1ccc2c(Cl)c3c(nc2c1)CCCC3)N1CCN(C(=O)c2ccco2)CC1	i
O=C(O)c1ccc2ccccc2n1	i
O=S1(=O)c2ccccc2Nc2ccc(Cl)cc21	i
COc1ccc(C2CC(c3ccc(OC)c(OC)c3)=NN2C(=O)c2cccs2)cc1 (configuration not stated)	i
CC(=O)Nc1ccccc1NC(=O)CN1CCC(O)(c2ccc(C)cn2)CC1	i
COC(=O)[C@@H]1C[C@@H](N(C)C)CN1C(=O)c1ccc(-c2noc(C3CC3)n2)cc1	i
O=C1NC(=Nc2ccccc2)S/C1=C/c1ccc(F)c(Br)c1	43.0%*
SMILES	ST2 IL33 inh
O=C(Cn1c(=O)sc2ccccc21)Nc1ccc(Cl)cc1F	i
CCCOc1ccc(C(=O)Oc2cccc3ccc(C)nc23)cc1	i
O=[N+]([O-])c1ccc(S(=O)(=O)N2CCN(CCCc3ccccc3)CC2)cc1	34.0%*
CC(Oc1ccc(Cl)cc1Cl)C(=O)Nc1cccc([N+](=O)[O-])c1 (configuration not stated)	30.0%*
Cc1cc(C)c2c(n1)sc1c(N3CCN(Cc4ccccc4)CC3)ncnc12	i
COc1cc(/C=C/c2c([N+](=O)[O-])c(=O)n(C)c(=O)n2C)ccc1OCc1ccccc1	i
N#Cc1ccc(-c2ccccc2)nc1SCC(=O)c1ccc(O)c(O)c1	i
COc1ccc(NC(=O)CSc2nnc(NC(=O)c3ccc(Cl)cc3Cl)s2)cc1	i
CN(Cc1cn[nH]c1-c1ccc(F)cc1)C(=O)Cc1ccsc1	i
c1ccc(C2=NN3COc4ccccc4C3C2)cc1 (configuration not stated)	i
c1ccc(Sc2c(-c3ccccc3)nc3ncccn23)cc1	i
CC1(C(=O)NC2CCCC2)CCC(=O)N1CCN1CCOCC1 (configuration not stated)	i
COCCN1C(=O)C(=O)C(=C(O)c2ccccc2)C1c1ccccc1 (configuration not stated)	i
COc1cc(OC)cc(C(=O)Nc2ccc(Nc3nc(C)cc(N(C)C)n3)cc2)c1	i
c1nc(Nc2ccc(N3CCCCC3)cc2)c2c3c(sc2n1)CCCC3	58.0%*
O=C(Cc1cccs1)Nc1ccccc1NC(=O)Cc1cccs1	i
COC(=O)[C@@H]1Cc2ncn(Cc3ccc(Cl)cc3)c2CN1S(C)(=O)=O	i
N#Cc1nc(-c2ccc(F)cc2)oc1NCc1ccco1	i
O=C(Nc1sc2c(c1C(=O)NCc1ccco1)CCCC2)c1ccccc1[N+](=O)[O-]	30.0%*
Cc1cc(C)c(N2CCC(=O)N2)c(C)c1	33.0%*
CCCc1cc(C(=O)Nc2scc(-c3ccccc3)c2C(=O)OCC)no1	i
CCOc1ccc(S(=O)(=O)NCc2nc3cccnc3n2Cc2cccc(C)c2)cc1	i
COc1cc(/C=C2\C(=O)N(c3ccccc3)N=C2C)cc(Br)c1O	i
O[C@@H]1C[C@@H](c2nc(-c3ccc(C(F)(F)F)cc3)no2)N(Cc2ccc(-c3ccccn3)cc2)C1	i
COc1ccc(OC)c(-c2cc(C(=O)Nc3sc4c(c3C(N)=O)CCC(C)C4)no2)c1 (configuration not stated)	i
SMILES	ST2 IL33 inh
COc1ccc(C(=O)NCC(=O)O)cc1	i
O=C(CN1C(=O)/C(=C\c2ccc(C(F)(F)F)cc2)Sc2ccccc21)NCCN1CCCC1	39.0%*
CCOc1cc2c(cc1OCC)C1C(C(=O)Nc3cc(C)ccn3)c3ccccc3C(=O)N1CC2 (configuration not stated)	i
O=[N+]([O-])c1ccc(N=Cc2nc(-c3ccc(Cl)cc3)oc2O)cc1	i
Cc1cc(C)c(S(=O)(=O)N=C2C=C(Br)C(=O)c3ccccc32)cc1C	35.0%*
COc1ccc(/C=C(/NC(=O)c2ccco2)C(=O)Nc2cccc(C)c2)cc1	i
CC(C)c1csc(CN2CCCC(CCNS(C)(=O)=O)C2)n1 (configuration not stated)	i
O=C(Nc1ccc2c(c1)OCO2)c1cc(-c2ccccc2O)on1	i
Cc1c(Cl)cccc1NS(=O)(=O)c1ccc2[nH]cc(C(=O)N3CCOCC3)c(=O)c2c1	i
Cc1cc2c(cc1O)NC(=O)CC2c1cc(=O)n2c3c(cccc13)CCC2 (configuration not stated)	i
COc1ccc(NCCNC(=O)c2ccc(Cl)cc2)c([N+](=O)[O-])c1	32.0%*
O=C(c1ccc2c(c1)CCO2)N1C[C@@H]2C[C@H](C1)[C@@H]1CCCC(=O)N1C2	i
COc1cc(C(=O)N2N=C(c3ccccc3)CC2c2ccc(N(C)C)cc2)cc(OC)c1OC (configuration not stated)	48.0%*
Cc1ccc(S(=O)(=O)NCc2nc3cccnc3n2Cc2cccc(C)c2)cc1	i
COc1cc(/C=C/c2cc(O)cc(O)c2)ccc1O	i
CC(=O)N1c2ccccc2C(=O)OC1c1cccnc1 (configuration not stated)	i
Cc1cc2c(N3CCC4(CC3)CNC(=O)C4)ncnc2s1	i
O=C(CCS(=O)(=O)c1ccc(Br)s1)Nc1ccccc1F	i
O=C1CC(NCCCN2CCOCC2)C(=O)N1c1ccc(Br)cc1 (configuration not stated)	i
COc1ccc(CN2C(=Nc3ccccc3)S[C@H]3[C@@H]2[C@@H](O)[C@H](O)C[C@@H]3C(N)=O)cc1	i
COc1ccc(NC(=O)N2CCN(C)CC2)cc1	i
[N-]=C=C1C(=O)N(CCc2ccccc2)C(=O)C([n+]2ccccc2)C1c1ccc([N+](=O)[O-])cc1 (configuration not stated)	42.0%*
N#CCSc1nc2c(sc3ccccc32)c(=O)n1CCc1ccccc1	i
CCn1cc(C(=O)NCCCOC)c(=O)c2cc(S(=O)(=O)N3CCOCC3)ccc21	i
COC(=O)[C@@H]1Cc2ncn(Cc3ccc(OC)cc3)c2CN1C(=O)c1ccc(C(F)(F)F)cc1	i
NC(=O)CSc1nc2c(sc3ccccc32)c(=O)n1CCc1ccccc1	i
CN(C(=O)Cn1c(=O)n(-c2ccc(F)cc2F)c(=O)c2sccc21)c1ccccc1	47.0%*
